In PubChem BioAssay (NCATS):
“And” between values parts separate entries of the source, which are not always exact repeats. Equal values may be shown once. Results filed as inconclusive are left out. The source made the active and inactive calls. Calls follow the shape of the dose curve; as a rule, active = well fitted curve in the direction sought with a large enough effect; inconclusive = small, poorly fitted or top-dose-only effect, or another doubt; inactive = no such curve, though single readings can be large; an effect the other way counts as inactive or inconclusive.

Assays:
[1] = qHTS of pediatric cancer cell lines to identify multiple opportunities for drug repurposing: Primary screen for Rh30 cells (AID 1347107); also: series mostly up to about 46 µM; nearly all actives have a fitted effect of over 75% in size
In short: (§1)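 Cells (500-1,000/well) in growth media were settled 5 h at 37 degrees C, then given compounds for 48 h. Viability was read as CellTiter-Glo luminescence. Primary runs used MIPE at 11 points (0.78 nM-46 µM) and NPC at 8 points (0.59 nM-46 µM); follow-ups used 11 points.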

[2] = qHTS of pediatric cancer cell lines to identify multiple opportunities for drug repurposing: Primary screen for Rh41 cells (AID 1347108);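 also: series mostly up to about 46 µM; luminescence drop marks cytotoxic hits; nearly all actives have a fitted effect of over 70% in size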
In short: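 CRCs from 8- or 11-point titrations (lowest final 0.59 nM NPC, 0.78 nM MIPE). Cell viability: CellTiter-Glo after 48 h incubation, 15 min room-temperature development, luminescence imaging.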

[3] = target: N-terminal Xaa-Pro-Lys N-methyltransferase 1 (Homo sapiens) (UniProt Q9BV86); test: qHTS Assay for Inhibitors of N-terminal methyltransferase 1 (NTMT1): LOPAC validation of the NTMT1 SAHH-coupled ThioGlo3 Assay (AID 1347143);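 also: SAH from peptide methylation measured as thiol fluorescence via SAHH coupling and ThioGlo3; nearly all actives have a fitted effect of over 70% in size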; also: potency is read from the fitted curve at half-maximal effect
N-terminal Xaa-Pro-Lys N-methyltransferase 1 (Homo sapiens), sequence (Q9BV86 whole entry, looked up): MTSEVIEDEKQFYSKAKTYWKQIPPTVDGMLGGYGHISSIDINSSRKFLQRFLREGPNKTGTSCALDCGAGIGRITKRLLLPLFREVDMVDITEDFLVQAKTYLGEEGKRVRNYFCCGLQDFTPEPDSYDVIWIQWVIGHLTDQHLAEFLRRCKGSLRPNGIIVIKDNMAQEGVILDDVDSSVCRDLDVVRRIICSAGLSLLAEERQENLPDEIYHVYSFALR
In short: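 In this qHTS pilot against the LOPAC set, 125nM NTMT1 met compounds tested at multiple concentrations, and fluorescence was normalized to background.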

[4] = target: Furin (Homo sapiens) (UniProt P09958); test: Furin counterscreen qHTS for Zika virus inhibitors (AID 1347149); also: nearly all actives have a fitted effect of over 70% in size; also: potency is read from the fitted curve at half-maximal effect
Furin (Homo sapiens), sequence (P09958 whole entry, looked up): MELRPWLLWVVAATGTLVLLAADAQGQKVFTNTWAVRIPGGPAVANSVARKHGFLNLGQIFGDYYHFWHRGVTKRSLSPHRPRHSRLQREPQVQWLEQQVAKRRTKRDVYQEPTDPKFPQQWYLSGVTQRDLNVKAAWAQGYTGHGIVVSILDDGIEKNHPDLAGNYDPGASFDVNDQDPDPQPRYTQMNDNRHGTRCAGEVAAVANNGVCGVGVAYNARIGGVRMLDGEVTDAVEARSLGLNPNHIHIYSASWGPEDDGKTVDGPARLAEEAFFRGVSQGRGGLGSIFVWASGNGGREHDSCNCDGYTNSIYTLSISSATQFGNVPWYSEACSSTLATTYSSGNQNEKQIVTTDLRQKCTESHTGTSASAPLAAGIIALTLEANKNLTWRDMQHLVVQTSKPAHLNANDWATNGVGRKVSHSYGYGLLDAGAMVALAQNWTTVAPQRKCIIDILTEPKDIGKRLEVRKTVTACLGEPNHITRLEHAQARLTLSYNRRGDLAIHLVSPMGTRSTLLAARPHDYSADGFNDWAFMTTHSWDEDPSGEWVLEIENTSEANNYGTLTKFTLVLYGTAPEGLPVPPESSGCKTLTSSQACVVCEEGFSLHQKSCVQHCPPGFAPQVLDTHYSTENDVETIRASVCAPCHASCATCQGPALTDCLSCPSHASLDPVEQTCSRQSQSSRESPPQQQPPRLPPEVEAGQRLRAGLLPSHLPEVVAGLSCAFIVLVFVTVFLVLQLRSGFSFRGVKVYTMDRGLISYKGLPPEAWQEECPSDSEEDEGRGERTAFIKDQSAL
In short: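 Counterscreen measures cleavage of 2 microM BOC-RVRR-AMC, below its ~15 microM Km, by 5 nM full-length human furin at pH 7.0 after a 15-min compound preincubation. Inhibition derives from the 15-min fluorescence increase at 37C.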

[5] = qHTS of pediatric cancer cell lines to identify multiple opportunities for drug repurposing: Confirmatory screen for NB1643 cells (AID 1347109); also: nearly all actives have a fitted effect of over 45% in size; also: potency is read from the fitted curve at half-maximal effect
In short: as §1

[6] = qHTS of pediatric cancer cell lines to identify multiple opportunities for drug repurposing: Confirmatory screen for BT-12 cells (AID 1347112); also: nearly all actives have a fitted effect of over 55% in size; also: potency is read from the fitted curve at half-maximal effect
In short: as §1

[7] = qHTS of pediatric cancer cell lines to identify multiple opportunities for drug repurposing: Confirmatory screen for LAN-5 cells (AID 1347113); also: nearly all actives have a fitted effect of over 65% in size; also: potency is read from the fitted curve at half-maximal effect
In short: as §1

[8] = qHTS of pediatric cancer cell lines to identify multiple opportunities for drug repurposing: Confirmatory screen for NB-EBc1 cells (AID 1347115);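 also: cells exposed to compound for 48 h before the viability read; nearly all actives have a fitted effect of over 45% in size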; also: potency is read from the fitted curve at half-maximal effect
In short: as §1

[9] = qHTS of pediatric cancer cell lines to identify multiple opportunities for drug repurposing: Confirmatory screen for SJ-GBM2 cells (AID 1347116); also: nearly all actives have a fitted effect of over 60% in size; also: potency is read from the fitted curve at half-maximal effect
In short: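 Viability measured as metabolically active cells via CellTiter-Glo luminescence following 48 hours of compound exposure, 11-point dilutions in confirmatory testing. 500-1,000 cells/well plated 5 hours before dosing; controls were DMSO and 2.3 µM bortezomib.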

[10] = qHTS of pediatric cancer cell lines to identify multiple opportunities for drug repurposing: Confirmatory screen for control Hh wild type fibroblast cells (AID 1347121); also: nearly all actives have a fitted effect of over 70% in size; also: potency is read from the fitted curve at half-maximal effect
In short: as §1

[11] = qHTS of pediatric cancer cell lines to identify multiple opportunities for drug repurposing: Confirmatory screen for U-2 OS cells (AID 1347122); also: nearly all actives have a fitted effect of over 65% in size; also: potency is read from the fitted curve at half-maximal effect
In short: as §1

[12] = qHTS of pediatric cancer cell lines to identify multiple opportunities for drug repurposing: Confirmatory screen for Rh18 cells (AID 1347125); also: nearly all actives have a fitted effect of over 55% in size; also: potency is read from the fitted curve at half-maximal effect
In short: as §1

[13] = qHTS of pediatric cancer cell lines to identify multiple opportunities for drug repurposing: Confirmatory screen for Rh30 cells (AID 1347126); also: nearly all actives have a fitted effect of over 55% in size; also: potency is read from the fitted curve at half-maximal effect
In short: as §1

[14] = qHTS of pediatric cancer cell lines to identify multiple opportunities for drug repurposing: Confirmatory screen for OHS-50 cells (AID 1347128);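 also: compound exposure lasted 48 h at 37 degrees C; nearly all actives have a fitted effect of over 55% in size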; also: potency is read from the fitted curve at half-maximal effect
In short: as §1

[15] = qHTS of pediatric cancer cell lines to identify multiple opportunities for drug repurposing: Confirmatory screen for SK-N-SH cells (AID 1347129);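 also: cells exposed to compound for 48 h before viability read; nearly all actives have a fitted effect of over 60% in size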; also: potency is read from the fitted curve at half-maximal effect
In short: as §1

[16] = qHTS of pediatric cancer cell lines to identify multiple opportunities for drug repurposing: Confirmatory screen for SK-N-MC cells (AID 1347111)
In short: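 Metabolically active cells were quantified by ATP-dependent luminescence (CellTiter-Glo, 15 min at room temperature) following 48 h treatment. Cells had been plated at 500-1,000 per well and settled for 5 h beforehand.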

[17] = qHTS of pediatric cancer cell lines to identify multiple opportunities for drug repurposing: Confirmatory screen for BT-37 cells (AID 1347117)
In short: as §1

[18] = qHTS of pediatric cancer cell lines to identify multiple opportunities for drug repurposing: Confirmatory screen for A673 cells (AID 1347110);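 also: potency is read from the fitted curve at half-maximal effect; cells exposed to compound for 48 h before the viability read; nearly all actives have a fitted effect of over 65% in size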
In short: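 Concentration-response curves came straight from titrations: 11 points (0.78 nM to 46 µM) for MIPE and several concentrations (0.59 nM to 46 µM) for NPC in primary, 11 points in follow-up. Readout: ATP luminescence at 48 h.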

[19] = qHTS of pediatric cancer cell lines to identify multiple opportunities for drug repurposing: Confirmatory screen for MG 63 (6-TG R) cells (AID 1347119)
In short: as §1

[20] = qHTS of pediatric cancer cell lines to identify multiple opportunities for drug repurposing: Confirmatory screen for Rh41 cells (AID 1347123);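 also: potency is read from the fitted curve at half-maximal effect; 48 h compound exposure; nearly all actives have a fitted effect of over 60% in size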
In short: as §1

Measured: Potency

OCCN(CCO)c1nc(N2CCCCC2)c2nc(N(CCO)CCO)nc(N3CCCCC3)c2n1
inactive: [1] | [2]
active: [3] 79.4 µM

CC(=O)OCC(CCn1cnc2cnc(N)nc21)COC(C)=O
active: [3] 56.2 µM
inactive: [1] | [2]

Cc1ccccc1N1C(=O)c2cc(S(N)(=O)=O)c(Cl)cc2NC1C (configuration not stated)
active: [4] 27 µM
inactive: [1] | [2]

Cn1ccc2cc3c(cc21)CCN3C(=O)Nc1cccnc1
inactive: [1] | [2]
active: [4] 21.5 µM

Cc1ccc(C(=O)Nc2ccc(S(=O)(=O)O)c3cc(S(=O)(=O)O)cc(S(=O)(=O)O)c23)cc1NC(=O)c1cccc(NC(=O)Nc2cccc(C(=O)Nc3cc(C(=O)Nc4ccc(S(=O)(=O)O)c5cc(S(=O)(=O)O)cc(S(=O)(=O)O)c45)ccc3C)c2)c1
inactive: [1] | [2] | [3]

O=c1c(O)c(-c2ccc(O)c(O)c2)oc2cc(O)cc(O)c12
inactive: [1] | [2] | [4]

Fc1ccc([C@@H]2CCNC[C@H]2COc2ccc3c(c2)OCO3)cc1
inactive: [1] | [2] | [3]

COc1ccc(C2CNC(=O)C2)cc1OC1CCCC1 (configuration not stated)
inactive: [1] | [2] | [3]

O=c1[nH]cc(F)c(=O)[nH]1
inactive: [1] | [2] | [3]

Clc1ccc(C(c2ccccc2Cl)C(Cl)Cl)cc1 (configuration not stated)
inactive: [1] | [5] | [6] | [7] | [8] | [9] | [10] | [11] | [12] | [13] | [14] | [15]

CC1COc2c(N3CCN(C)CC3)c(F)cc3c(=O)c(C(=O)O)cn1c23 (configuration not stated)
inactive: [1] | [2]
active: [4] 24.1 µM and 27.1 µM

CCC1(C)CC(=O)NC1=O (configuration not stated)
inactive: [1] | [2] | [3]

Nc1nc2c(ncn2COC(CO)CO)c(=O)[nH]1
inactive: [1] | [3]

NCCS(=O)(=O)O
inactive: [1] | [2] | [3]

CC(C)NCC(O)c1ccc(O)c(O)c1 (configuration not stated)
active: [16] 2.33 µM | [6] 4.14 µM | [17] 5.22 µM | [11] 7.37 µM
inactive: [1] | [5] | [8] | [10] | [15]

Cc1cnc(C(=O)NCCc2ccc(S(=O)(=O)NC(=O)NC3CCCCC3)cc2)cn1
inactive: [1] | [2] | [4]

O=C1Cc2cc(CCN3CCN(c4nsc5ccccc45)CC3)c(Cl)cc2N1
active: [4] 24.1 µM
inactive: [1] | [2]

CCCCc1oc2ccccc2c1C(=O)c1cc(I)c(OCCN(CC)CC)c(I)c1
inactive: [1]
active: [5] 44.7 µM | [18] 56.2 µM | [16] 22.4 µM | [6] 79.4 µM | [7] 35.5 µM | [8] 56.2 µM | [9] 79.4 µM | [17] 50.1 µM | [19] 39.8 µM | [10] 70.8 µM | [11] 28.2 µM | [20] 17.8 µM | [12] 50.1 µM | [13] 56.2 µM | [14] 44.7 µM | [15] 56.2 µM
